What follows are sequences tested on RARg homodimer (NR concentration 270 nM) (assay: PBM binding z-score (relative to random genomic background probes); higher = stronger binding; sequences stand for … in GC…GCGATTGACAGCGTAGAATGAAGG).
Summary of the method: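 Scanned fluorescence from custom Agilent 4×180K protein-binding microarrays was regression-normalized. Binding z-scores use random background probes as reference. Ligand-free nuclear receptor dimers were incubated on the arrays for 1 h and detected with antibodies against each partner (one per run).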

| Sequence | PBM binding z-score |
| --- | --- |
| CCGAGTAGATTATGGGGCATTCAGGCAACGGTGA | 0.0692 |
| CGTCAAAGATCAACTAAGGTAACGTAAAGCACGC | 0.647 |
| ACTATTAGCTGAGACGAGGGCAACCGATAGGTTG | 0.667 |
| ATCTCTAGGTAAGAATCAGTTCAGTGAAGAACGC | 0.6 |
| CTAGAAAGGTCGTGCTCAGGTGAGTATACCAAAC | 3.62 |
| TATTGTAGATCAACAGGAGGTTAAGAAAGATCGA | 0.791 |
| CCTGCTAGGTCAATGTTCAGCTAAAGCAGCTCGC | 4.07 |
| TCATATAGGTACATGCTAGGTGAAAGTCCGATCT | 0.462 |
| TTTCGGAGGACACGAAAGGTCAGAGCTCGACATC | 5.29 |
| CAGCCTAGGTCAGGGCCAGTCTAGGAGGAACGTT | 3.7 |
| TTACCAAGATGAAGGTCGTTGATCCCTCTGTAGA | 0.0937 |
| TTACCAAGGTGAGCAGAGGTCGTTGATCCAACTC | 1.26 |
| TCATATAGGTAAACAGGTTAAAGTCCGTAAGTTA | 0.666 |
| TCGAGTAGGTTAGTCTGGGCATTCAGCCAACATA | -0.417 |
| GCTCGGAGGACAAGGTCAGAGCATTGTCCGTAGA | 3.72 |
| GATACAGGGTCAGCTAGAGGACAGAGTATGGAAA | 4.97 |
| ACTAGCAGGCCAAGTTTCGGTCACTCAAACAAAG | 1.53 |
| AGTACAGGGTCATCGTAGGCCAGAGTACGCACAG | 5.22 |
| ATCTCTCGGTAACCAAGTTCAGTGAATGCCGAAC | 0.621 |
| GATACAGGGTCAGCTAGAGGCCAGAGTGTGGAAA | 4.74 |
| TAGCCTAGGTCAGATCGGGCCAGTAGACGCTATA | 3.37 |
| CGTCCAAGGTTATAGGAGGTCAGTGAAGACAGAT | 3.5 |

From the supplement of paper PMC6555819
